Measurements taken from the supplement of paper PMC8728848.
The entries come from a sample that favours the strongest signals as a whole.

Assays:
Test in all cases: glycan array binding signal (z-score within array); higher = stronger binding
Settings in all cases: glycan notation: IUPAC condensed, linker removed
[1] = target: Fuc(a1-2)Gal(b1-3)GalNAc(b1-3)Gal(a1-4)Gal(b1-4)Glc
In short: (§1)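 From the Consortium for Functional Glycomics database, 3228 arrays were curated, keeping only those whose protein sequence was available. Binding is given as a within-array Z-score averaged across arrays sharing a protein sequence and across linkers. Negative Z-scores can be read as non-binding.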

[2] = target: Fuc(a1-2)Gal(b1-3)GalNAc(b1-4)[Neu5Ac(a2-3)]Gal(b1-4)Glc
In short: as §1

Fuc(a1-2)Gal(b1-3)GlcNAc = target: Fuc(a1-2)Gal(b1-3)GlcNAc
In short: as §1

[3] = target: Fuc(a1-2)Gal(b1-3)[Fuc(a1-4)]GlcNAc(b1-3)[Fuc(a1-3)[Gal(b1-4)]GlcNAc(b1-6)]Gal(b1-4)Glc
In short: as §1

[4] = target: Fuc(a1-2)Gal(b1-4)GlcNAc(b1-3)GalNAc
In short: as §1

[5] = target: Fuc(a1-2)Gal(b1-4)[Fuc(a1-3)]GlcNAc(b1-3)GalNAc
In short: as §1

[6] = target: Fuc(a1-2)[Gal(a1-3)]Gal(b1-3)GlcNAc(b1-2)Man(a1-3)[Fuc(a1-2)[Gal(a1-3)]Gal(b1-3)GlcNAc(b1-2)Man(a1-6)]Man(b1-4)GlcNAc(b1-4)[Fuc(a1-6)]GlcNAc
In short: as §1

[7] = target: Fuc(a1-2)[Gal(a1-3)]Gal(b1-4)Glc
In short: as §1

[8] = target: Fuc(a1-2)[GalNAc(a1-3)]Gal(b1-4)GlcNAc(b1-2)Man(a1-3)[Fuc(a1-2)[GalNAc(a1-3)]Gal(b1-4)GlcNAc(b1-2)Man(a1-6)]Man(b1-4)GlcNAc(b1-4)[Fuc(a1-6)]GlcNAc
In short: as §1

[9] = target: Fuc(a1-3)[Gal(b1-4)]GlcNAc(b1-2)Man(a1-3)[Fuc(a1-3)[Gal(b1-4)]GlcNAc(b1-2)Man(a1-6)]Man(b1-4)GlcNAc(b1-4)[Fuc(a1-6)]GlcNAc
In short: as §1

Gal(a1-2)Gal = target: Gal(a1-2)Gal
In short: as §1

[10] = target: Gal(a1-3)Gal(b1-4)GlcNAc(b1-3)GalNAc
In short: as §1

[11] = target: Gal(a1-3)Gal(b1-4)[Fuc(a1-3)]GlcNAc
In short: as §1

[12] = target: Gal(a1-4)Gal(b1-4)GlcNAc(b1-2)Man(a1-3)[Gal(a1-4)Gal(b1-4)GlcNAc(b1-2)Man(a1-6)]Man(b1-4)GlcNAc(b1-4)GlcNAc
In short: as §1

[13] = target: Gal(b1-3)GalNAc(b1-4)[Neu5Ac(a2-3)]Gal(b1-4)Glc
In short: as §1

[14] = target: Gal(b1-3)GlcNAc(b1-2)Man(a1-3)[Gal(b1-3)GlcNAc(b1-2)Man(a1-6)]Man(b1-4)GlcNAc(b1-4)GlcNAc
In short: as §1

[15] = target: Gal(b1-3)GlcNAc(b1-3)Gal(b1-3)GlcNAc
In short: as §1

[16] = target: Gal(b1-3)GlcNAc(b1-3)Gal(b1-4)[Fuc(a1-3)]GlcNAc(b1-6)[Gal(b1-3)GlcNAc(b1-3)]Gal(b1-4)Glc
In short: as §1

Gal(b1-4)GlcNAc(b1-2)Man = target: Gal(b1-4)GlcNAc(b1-2)Man
In short: as §1

[17] = target: Gal(b1-4)GlcNAc(b1-2)[Gal(b1-4)GlcNAc(b1-4)]Man(a1-3)[Gal(b1-4)GlcNAc(b1-2)[Gal(b1-4)GlcNAc(b1-6)]Man(a1-6)]Man(b1-4)GlcNAc(b1-4)GlcNAc
In short: as §1

[18] = target: Gal(b1-4)GlcNAc(b1-3)Gal(b1-3)GlcNAc
In short: as §1

[19] = target: Gal(b1-4)GlcNAc(b1-3)Gal(b1-4)[Fuc(a1-3)GlcNAc(b1-6)]Gal(b1-4)Glc
In short: as §1

Gal6S(b1-4)Glc = target: Gal6S(b1-4)Glc
In short: as §1

GalNAc(b1-6)GalNAc = target: GalNAc(b1-6)GalNAc
In short: as §1

GlcA(b1-3)Gal = target: GlcA(b1-3)Gal
In short: as §1

[20] = target: GlcNAc(a1-4)Gal(b1-3)GlcNAc
In short: as §1

[21] = target: GlcNAc(a1-4)Gal(b1-4)GlcNAc(b1-3)Gal(b1-4)Glc
In short: as §1

[22] = target: GlcNAc(a1-4)Gal(b1-4)GlcNAc(b1-3)Gal(b1-4)GlcNAc
In short: as §1

[23] = target: GlcNAc(a1-6)Gal(b1-4)GlcNAc
In short: as §1

[24] = target: GlcNAc(b1-2)Man(a1-3)[GlcNAc(b1-2)Man(a1-6)]Man(b1-4)GlcNAc(b1-4)[Fuc(a1-6)]GlcNAc
In short: as §1

[25] = target: GlcNAc(b1-4)GlcNAc(b1-4)GlcNAc
In short: as §1

Kdn(a2-3)Gal(b1-4)GlcNAc = target: Kdn(a2-3)Gal(b1-4)GlcNAc
In short: as §1

[26] = target: Man(a1-2)Man(a1-6)[Man(a1-3)]Man(a1-6)[Man(a1-2)Man(a1-2)Man(a1-3)]Man
In short: as §1

[27] = target: Man(a1-3)[Man(a1-6)]Man(a1-6)[Man(a1-3)]Man(b1-4)GlcNAc(b1-4)GlcNAc
In short: as §1

Man(a1-6)Man = target: Man(a1-6)Man
In short: as §1

Man(b1-4)GlcNAc = target: Man(b1-4)GlcNAc
In short: as §1

[28] = target: Neu5Ac(a2-3)Gal(b1-3)GalNAc(b1-4)[Neu5Ac(a2-3)]Gal(b1-4)Glc
In short: as §1

[29] = target: Neu5Ac(a2-3)Gal(b1-4)GlcNAc(b1-2)Man(a1-3)[Neu5Ac(a2-6)Gal(b1-4)GlcNAc(b1-2)Man(a1-6)]Man(b1-4)GlcNAc(b1-4)GlcNAc
In short: as §1

[30] = target: Neu5Ac(a2-3)Gal(b1-4)GlcNAc(b1-3)Gal(b1-3)GlcNAc
In short: as §1

[31] = target: Neu5Ac(a2-3)Gal(b1-4)[Fuc(a1-3)]GlcNAc(b1-3)Gal(b1-4)[Fuc(a1-3)]GlcNAc(b1-3)Gal(b1-4)[Fuc(a1-3)]GlcNAc
In short: as §1

[32] = target: Neu5Ac(a2-6)Gal(b1-4)GlcNAc(b1-3)Gal(b1-4)GlcNAc(b1-3)Gal(b1-4)GlcNAc
In short: as §1

B1: CD72 ectodomain (Homo sapiens), P21854 (protein)
chain: RYLQVSQQLQQTNRVLEVTNSSLRQQLRLKITQLGQSAEDLQGSRRELAQSQEALQVEQRAHQAAEGQLQACQADRQKTKETLQSEEQQRRALEQKLSNMENRLKPFFTCGSADTCCPSGWIMHQKSCFYISLTSKNWQESQKQCETLSSKLATFSEIYPQSHSYYFLNSLLPNGGSGNSYWTGLSSNKDWKLTDDTQRTRTYAQSSKCNKVHKTWSWWTLESESCRSSLPYICEMTAFRFPD
- glycan array binding signal (z-score) [1]: -0.867
- glycan array binding signal (z-score) [2]: 0.01
- glycan array binding signal (z-score) (Fuc(a1-2)Gal(b1-3)GlcNAc): 1.12
- glycan array binding signal (z-score) [3]: -0.186
- glycan array binding signal (z-score) [4]: 1.08
- glycan array binding signal (z-score) [5]: 5.72
- glycan array binding signal (z-score) [6]: 2.7
- glycan array binding signal (z-score) [7]: 0.3
- glycan array binding signal (z-score) [8]: 0.886
- glycan array binding signal (z-score) [9]: 0.575
- glycan array binding signal (z-score) (Gal(a1-2)Gal): 0.56
- glycan array binding signal (z-score) [10]: -1.69
- glycan array binding signal (z-score) [11]: 1.45
- glycan array binding signal (z-score) [12]: 0.8
- glycan array binding signal (z-score) [13]: 1.16
- glycan array binding signal (z-score) [14]: 1.6
- glycan array binding signal (z-score) [15]: -0.958
- glycan array binding signal (z-score) [16]: 2.26
- glycan array binding signal (z-score) (Gal(b1-4)GlcNAc(b1-2)Man): 0.51
- glycan array binding signal (z-score) [17]: -0.561
- glycan array binding signal (z-score) [18]: -0.795
- glycan array binding signal (z-score) [19]: -0.359
- glycan array binding signal (z-score) (Gal6S(b1-4)Glc): -0.925
- glycan array binding signal (z-score) (GalNAc(b1-6)GalNAc): -0.435
- glycan array binding signal (z-score) (GlcA(b1-3)Gal): 2.21
- glycan array binding signal (z-score) [20]: -1.11
- glycan array binding signal (z-score) [21]: 0.006
- glycan array binding signal (z-score) [22]: 4.25
- glycan array binding signal (z-score) [23]: 4.24
- glycan array binding signal (z-score) [24]: 2.59
- glycan array binding signal (z-score) [25]: 0.82
- glycan array binding signal (z-score) (Kdn(a2-3)Gal(b1-4)GlcNAc): 0.726
- glycan array binding signal (z-score) [26]: -0.32
- glycan array binding signal (z-score) [27]: 0.977
- glycan array binding signal (z-score) (Man(a1-6)Man): -0.096
- glycan array binding signal (z-score) (Man(b1-4)GlcNAc): 2.32
- glycan array binding signal (z-score) [28]: -0.087
- glycan array binding signal (z-score) [29]: 0.127
- glycan array binding signal (z-score) [30]: 1.03
- glycan array binding signal (z-score) [31]: 1.73
- glycan array binding signal (z-score) [32]: 0.371
